In the supplement of paper PMC12645437, “Orthogonal IMiD-Degron Pairs Induce Selective Protein Degradation in Cells” (ACS Chemical Biology, 2025):
Whole data set: some 8,300 sequences, median “log2 fold change of degron read counts, EGFP-low vs EGFP+ sorted cells (limma voom), compound-induced degradation” near -1.1, cut for the highest 2% near 3.2. The list comes from a sample in which the highest values are over-represented; it also holds similar and randomly drawn sequences.

T1: CRBN, Q96SW2
T1 chain: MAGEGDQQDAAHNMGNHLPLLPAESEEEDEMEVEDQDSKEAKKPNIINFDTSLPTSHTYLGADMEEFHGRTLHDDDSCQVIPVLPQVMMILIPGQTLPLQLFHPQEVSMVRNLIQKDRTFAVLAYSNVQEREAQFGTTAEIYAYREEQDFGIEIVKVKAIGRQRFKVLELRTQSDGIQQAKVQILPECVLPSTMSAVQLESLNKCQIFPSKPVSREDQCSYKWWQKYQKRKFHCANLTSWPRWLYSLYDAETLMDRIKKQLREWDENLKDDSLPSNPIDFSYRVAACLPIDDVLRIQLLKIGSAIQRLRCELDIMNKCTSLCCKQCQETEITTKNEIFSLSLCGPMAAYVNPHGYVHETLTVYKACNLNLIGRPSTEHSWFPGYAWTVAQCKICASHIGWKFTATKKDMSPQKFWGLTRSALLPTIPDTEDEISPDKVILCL

B1: 46F_47K_49E_50I_52G_53R_54A_55F_67L_, Q9UKT9 (peptide)
chain: FKCEICGRAFTQKGNLLRHIKL
B2: 46F_47T_49D_50V_52G_53A_54D_55F_67L_, Q9UKT9 (peptide)
chain: FTCDVCGADFTQKGNLLRHIKL
B3: 46F_47M_49E_50V_52G_53A_54F_55F_67L_, Q9UKT9 (peptide)
chain: FMCEVCGAFFTQKGNLLRHIKL
B4: 46F_47C_49N_50Q_52G_53R_54A_55F_67L_, Q9UKT9 (peptide)
chain: FCCNQCGRAFTQKGNLLRHIKL
B5: 46F_47G_49D_50V_52G_53A_54E_55F_67L_, Q9UKT9 (peptide)
chain: FGCDVCGAEFTQKGNLLRHIKL
B6: 46F_47C_49P_50I_52G_53R_54M_55F_67L_, Q9UKT9 (peptide)
chain: FCCPICGRMFTQKGNLLRHIKL
B7: 46F_47Q_49N_50Q_52G_53H_54E_55F_67L_, Q9UKT9 (peptide)
chain: FQCNQCGHEFTQKGNLLRHIKL
B8: 46L_47C_49N_50Q_52G_53F_54W_55C_67L_, Q9UKT9 (peptide)
chain: LCCNQCGFWCTQKGNLLRHIKL
B9: 46F_47Q_49D_50V_52G_53A_54A_55F_67L_, Q9UKT9 (peptide)
chain: FQCDVCGAAFTQKGNLLRHIKL
B10: 46F_47M_49E_50Q_52G_53A_54T_55F_67L_, Q9UKT9 (peptide)
chain: FMCEQCGATFTQKGNLLRHIKL
B11: 46F_47L_49P_50I_52G_53H_54C_55F_67L_, Q9UKT9 (peptide)
chain: FLCPICGHCFTQKGNLLRHIKL
B12: 46F_47E_49P_50I_52G_53R_54G_55F_67L_, Q9UKT9 (peptide)
chain: FECPICGRGFTQKGNLLRHIKL
B13: 46F_47Y_49E_50I_52G_53A_54A_55F_67L_, Q9UKT9 (peptide)
chain: FYCEICGAAFTQKGNLLRHIKL
B14: 46F_47Q_49E_50I_52G_53A_54A_55F_67L_, Q9UKT9 (peptide)
chain: FQCEICGAAFTQKGNLLRHIKL
B15: 46F_47I_49E_50I_52G_53A_54A_55F_67L_, Q9UKT9 (peptide)
chain: FICEICGAAFTQKGNLLRHIKL
B16: 46F_47V_49E_50I_52G_53A_54A_55F_67L_, Q9UKT9 (peptide)
chain: FVCEICGAAFTQKGNLLRHIKL
B17: 46F_47E_49P_50I_52G_53H_54S_55F_67L_, Q9UKT9 (peptide)
chain: FECPICGHSFTQKGNLLRHIKL
B18: 46F_47Y_49E_50Q_52G_53A_54T_55F_67L_, Q9UKT9 (peptide)
chain: FYCEQCGATFTQKGNLLRHIKL
B19: 46F_47S_49E_50I_52G_53A_54Y_55F_67L_, Q9UKT9 (peptide)
chain: FSCEICGAYFTQKGNLLRHIKL
B20: 46F_47W_49P_50V_52G_53A_54C_55F_67L_, Q9UKT9 (peptide)
chain: FWCPVCGACFTQKGNLLRHIKL
B21: 46F_47Q_49P_50V_52G_53A_54C_55F_67L_, Q9UKT9 (peptide)
chain: FQCPVCGACFTQKGNLLRHIKL
B22: 46F_47K_49P_50Q_52G_53A_54C_55F_67L_, Q9UKT9 (peptide)
chain: FKCPQCGACFTQKGNLLRHIKL
B23: 46F_47Y_49N_50V_52G_53A_54C_55F_67L_, Q9UKT9 (peptide)
chain: FYCNVCGACFTQKGNLLRHIKL
B24: 46F_47H_49P_50V_52G_53A_54C_55F_67L_, Q9UKT9 (peptide)
chain: FHCPVCGACFTQKGNLLRHIKL
B25: 46F_47L_49P_50V_52G_53A_54C_55F_67L_, Q9UKT9 (peptide)
chain: FLCPVCGACFTQKGNLLRHIKL
B26: 46F_47Q_49P_50Q_52G_53A_54C_55F_67L_, Q9UKT9 (peptide)
chain: FQCPQCGACFTQKGNLLRHIKL
B27: 46F_47K_49P_50V_52G_53A_54C_55F_67L_, Q9UKT9 (peptide)
chain: FKCPVCGACFTQKGNLLRHIKL
B28: 46F_47Y_49P_50V_52G_53A_54C_55F_67L_, Q9UKT9 (peptide)
chain: FYCPVCGACFTQKGNLLRHIKL
B29: 46F_47N_49P_50V_52G_53A_54C_55F_67L_, Q9UKT9 (peptide)
chain: FNCPVCGACFTQKGNLLRHIKL
B30: 46F_47V_49P_50Q_52G_53A_54C_55F_67L_, Q9UKT9 (peptide)
chain: FVCPQCGACFTQKGNLLRHIKL

Target: T1, CRBN, Q96SW2
Experiment: log2 fold change of degron read counts, EGFP-low vs EGFP+ sorted cells (limma voom), compound-induced degradation; higher = more compound-induced degradation of the degron-EGFP fusion; degrons are variants of IKZF1/3 zinc finger 2; compound dose not given here
Settings: Jurkat, 18 h
[1] = compound: compound 19 (5-tert-butyl-thalidomide)
[2] = compound: compound 22 (5-morpholino-thalidomide)
[3] = compound: compound 33 (diphenyl IMiD analogue)
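Further: pooled lentiviral library of zinc finger degron-EGFP fusions in mCherry-positive Jurkat cells, FACS-sorted after compound exposure, with degron abundance counted by next-generation sequencing.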

Sequence | log2 fold change of degron read counts [1] | log2 fold change of degron read counts [2] | log2 fold change of degron read counts [3] | log2 fold change of degron read counts (compound: thalidomide)
B1 | -2.33 | -3.03 | -3.25 | -2.08
B2 | -2.29 | -1.84 | -2.04 | -2.29
B3 | -2.24 | -2.24 | 0.504 | -1.37
B4 | -2.96 | -3.3 | -2.71 | -2.65
B5 | -1.81 | -1.82 | -1.14 | -1.84
B6 | -0.211 | -0.371 | 0.994 | 0.267
B7 | -3.09 | -3.12 | -3.48 | -3.28
B8 | -0.952 | -1.34 | -1.18 | -1.07
B9 | 0.909 | 1.9 | 0.606 | 2.84
B10 | -2.84 | -2.15 | 0.0969 | -1.3
B11 | -2.45 | -2.17 | -1.87 | -1.49
B12 | -1.82 | -2.41 | -0.354 | 0.562
B13 | 3.59 | 3.59 | 2.92 | 1.64
B14 | 2.89 | 2.79 | 2.34 | 3.64
B15 | 0.759 | 2.95 | 2.44 | 3.09
B16 | 1.93 | 2.89 | 2.35 | 3.15
B17 | -2.78 | -2.96 | -1.75 | -1.65
B18 | 0.368 | 2.41 | 0.941 | -1.4
B19 | 2.46 | 1.44 | 1.69 | 0.848
B20 | 3.4 | 3.44 | 2.56 | 1.36
B21 | 0.553 | 2.77 | 2.39 | 3.46
B22 | -2.36 | -3 | -3.29 | -2.34
B23 | 1.86 | 2.44 | 1.12 | -0.449
B24 | 2.42 | 2.44 | 2.11 | 0.528
B25 | 0.241 | -0.146 | 1.72 | 1.62
B26 | -1.4 | 0.844 | 0.805 | 3.26
B27 | -0.716 | -1.95 | -2.51 | -0.832
B28 | 3.26 | 3.4 | 2.69 | 1.29
B29 | 1.6 | 0.504 | 1 | -0.0222
B30 | -1.94 | -0.402 | 0.593 | 0.301
